For nine molecules, binding signal results are on record in paper PMC12529666, “Dysregulation of AGO2-miRNA dynamics underlies the AGO2-associated Lessel–Kreienkamp syndrome”.

What all share (experiment): RNA Bind-n-Seq (nitrocellulose filter binding and sequencing); miR-122 guide loaded in AGO2; 60 min incubation; 30 mM Tris pH 8.0, 100 mM potassium acetate, 2 mM magnesium acetate, 0.5 mM TCEP, 0.005% NP-40, 0.01 mg/ml yeast tRNA; 3 nM AGO2-miR-122, 100 nM RNA library; 60; high values mean tight binding
What all share (details): protein: recombinant; tags: His6 (N-terminal, pFastBac HTA)

In experiment [1] the target is AGO2 WT (phosphosite mutant background) (Homo sapiens, UniProt Q9UKV8 1-859, S387D;S824A;S828D;S831D;S834A). The method in brief:
(§1)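 Fold enrichment is each target's read fraction divided by its read fraction in the input library. Sf9 insect cells expressed His-tagged AGO2 from baculovirus; the protein was loaded with a synthetic guide RNA and purified by Ni-NTA and a biotinylated capture oligo. The bound RNA was extracted, reverse-transcribed, barcode-amplified and sequenced on Illumina.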

The target in the next experiment is AGO2 L192P (Homo sapiens, UniProt Q9UKV8 1-859, L192P;S387D;S824A;S828D;S831D;S834A). The method in brief:
as §1

Another experiment addresses AGO2 A367P (Homo sapiens, UniProt Q9UKV8 1-859, A367P;S387D;S824A;S828D;S831D;S834A). The method, boiled down:
as §1

For a further experiment, the target named is AGO2 T357M (Homo sapiens, UniProt Q9UKV8 1-859, T357M;S387D;S824A;S828D;S831D;S834A). The method, boiled down: as §1
Sequence of AGO2 T357M (Q9UKV8 whole entry T357M/S387D/S824A/S828D/S831D/S834A): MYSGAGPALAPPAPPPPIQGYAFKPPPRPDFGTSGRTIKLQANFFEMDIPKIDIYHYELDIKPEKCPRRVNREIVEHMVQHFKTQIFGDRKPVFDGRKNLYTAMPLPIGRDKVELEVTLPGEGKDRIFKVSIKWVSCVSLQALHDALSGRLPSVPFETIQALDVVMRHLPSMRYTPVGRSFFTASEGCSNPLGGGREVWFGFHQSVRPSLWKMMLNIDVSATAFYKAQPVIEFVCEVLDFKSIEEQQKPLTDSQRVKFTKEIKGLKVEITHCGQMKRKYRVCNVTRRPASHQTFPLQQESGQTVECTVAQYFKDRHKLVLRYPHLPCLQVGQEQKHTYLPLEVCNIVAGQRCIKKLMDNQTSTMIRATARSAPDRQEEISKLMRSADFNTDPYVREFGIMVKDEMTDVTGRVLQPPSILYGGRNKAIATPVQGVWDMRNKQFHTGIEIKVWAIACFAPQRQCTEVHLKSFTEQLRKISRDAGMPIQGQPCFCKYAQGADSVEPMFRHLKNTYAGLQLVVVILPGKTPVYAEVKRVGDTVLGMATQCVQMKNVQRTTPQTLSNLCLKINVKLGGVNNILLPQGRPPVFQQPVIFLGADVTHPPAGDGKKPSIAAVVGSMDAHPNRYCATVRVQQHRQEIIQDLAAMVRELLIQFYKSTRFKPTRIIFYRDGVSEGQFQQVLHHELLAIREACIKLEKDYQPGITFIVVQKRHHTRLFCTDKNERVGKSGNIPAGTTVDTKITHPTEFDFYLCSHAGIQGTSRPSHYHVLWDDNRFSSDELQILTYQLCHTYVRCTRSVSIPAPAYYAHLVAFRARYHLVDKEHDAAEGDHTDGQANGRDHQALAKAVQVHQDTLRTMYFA
The target of another experiment is AGO2 F182del (Homo sapiens, UniProt Q9UKV8 1-859, S387D;S824A;S828D;S831D;S834A;del182-182). The method in brief: as §1
Sequence of AGO2 F182del (Q9UKV8 other isoform, or with tags, fused parts or gaps S387D;S824A;S828D;S831D;S834A;del182-182): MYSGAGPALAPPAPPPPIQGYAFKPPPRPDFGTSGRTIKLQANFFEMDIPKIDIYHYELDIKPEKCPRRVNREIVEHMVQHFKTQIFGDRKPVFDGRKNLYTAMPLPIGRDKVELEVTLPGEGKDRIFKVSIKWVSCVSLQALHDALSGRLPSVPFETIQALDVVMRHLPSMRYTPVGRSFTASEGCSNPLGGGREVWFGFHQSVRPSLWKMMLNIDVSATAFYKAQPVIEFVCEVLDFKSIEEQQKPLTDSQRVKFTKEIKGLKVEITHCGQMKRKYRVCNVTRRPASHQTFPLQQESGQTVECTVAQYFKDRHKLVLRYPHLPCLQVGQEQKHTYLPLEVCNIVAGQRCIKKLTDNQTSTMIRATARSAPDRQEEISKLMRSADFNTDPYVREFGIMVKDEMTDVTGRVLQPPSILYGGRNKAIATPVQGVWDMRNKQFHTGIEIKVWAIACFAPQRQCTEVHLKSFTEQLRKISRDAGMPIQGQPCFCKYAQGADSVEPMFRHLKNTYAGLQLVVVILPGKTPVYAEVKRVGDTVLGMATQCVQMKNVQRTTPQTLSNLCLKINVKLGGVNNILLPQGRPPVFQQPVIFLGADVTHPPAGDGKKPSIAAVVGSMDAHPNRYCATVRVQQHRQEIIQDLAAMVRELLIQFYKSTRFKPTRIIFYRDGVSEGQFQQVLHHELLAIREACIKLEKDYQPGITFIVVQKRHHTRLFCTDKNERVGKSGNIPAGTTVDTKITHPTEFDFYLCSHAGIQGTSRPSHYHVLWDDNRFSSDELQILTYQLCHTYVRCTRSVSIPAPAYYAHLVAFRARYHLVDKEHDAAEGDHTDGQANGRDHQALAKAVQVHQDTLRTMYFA

Sequence of AGO2 WT (phosphosite mutant background) (Q9UKV8 whole entry S387D/S824A/S828D/S831D/S834A): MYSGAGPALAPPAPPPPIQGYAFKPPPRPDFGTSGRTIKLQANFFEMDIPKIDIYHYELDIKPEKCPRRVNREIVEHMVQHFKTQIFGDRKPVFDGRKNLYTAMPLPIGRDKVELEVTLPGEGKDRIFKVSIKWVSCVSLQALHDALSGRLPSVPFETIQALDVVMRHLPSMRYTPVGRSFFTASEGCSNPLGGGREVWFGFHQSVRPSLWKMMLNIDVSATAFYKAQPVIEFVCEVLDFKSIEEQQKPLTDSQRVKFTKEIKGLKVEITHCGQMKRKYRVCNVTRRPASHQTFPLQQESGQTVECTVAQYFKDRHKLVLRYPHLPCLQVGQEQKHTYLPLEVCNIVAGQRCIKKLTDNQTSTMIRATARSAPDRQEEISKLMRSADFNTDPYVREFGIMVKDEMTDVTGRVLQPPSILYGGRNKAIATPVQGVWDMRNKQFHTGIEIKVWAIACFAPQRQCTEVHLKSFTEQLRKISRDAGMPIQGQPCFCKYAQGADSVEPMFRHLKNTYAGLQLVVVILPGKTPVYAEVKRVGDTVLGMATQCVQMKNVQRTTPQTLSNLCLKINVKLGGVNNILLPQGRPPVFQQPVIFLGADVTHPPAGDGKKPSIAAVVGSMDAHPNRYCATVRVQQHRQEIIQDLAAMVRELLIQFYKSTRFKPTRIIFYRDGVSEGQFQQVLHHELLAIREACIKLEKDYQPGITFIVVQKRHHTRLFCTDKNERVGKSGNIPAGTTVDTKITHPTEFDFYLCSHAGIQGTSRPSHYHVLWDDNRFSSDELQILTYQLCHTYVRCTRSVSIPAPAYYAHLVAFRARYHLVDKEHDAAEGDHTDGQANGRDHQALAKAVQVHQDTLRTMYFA
Sequence of AGO2 A367P (Q9UKV8 whole entry A367P/S387D/S824A/S828D/S831D/S834A): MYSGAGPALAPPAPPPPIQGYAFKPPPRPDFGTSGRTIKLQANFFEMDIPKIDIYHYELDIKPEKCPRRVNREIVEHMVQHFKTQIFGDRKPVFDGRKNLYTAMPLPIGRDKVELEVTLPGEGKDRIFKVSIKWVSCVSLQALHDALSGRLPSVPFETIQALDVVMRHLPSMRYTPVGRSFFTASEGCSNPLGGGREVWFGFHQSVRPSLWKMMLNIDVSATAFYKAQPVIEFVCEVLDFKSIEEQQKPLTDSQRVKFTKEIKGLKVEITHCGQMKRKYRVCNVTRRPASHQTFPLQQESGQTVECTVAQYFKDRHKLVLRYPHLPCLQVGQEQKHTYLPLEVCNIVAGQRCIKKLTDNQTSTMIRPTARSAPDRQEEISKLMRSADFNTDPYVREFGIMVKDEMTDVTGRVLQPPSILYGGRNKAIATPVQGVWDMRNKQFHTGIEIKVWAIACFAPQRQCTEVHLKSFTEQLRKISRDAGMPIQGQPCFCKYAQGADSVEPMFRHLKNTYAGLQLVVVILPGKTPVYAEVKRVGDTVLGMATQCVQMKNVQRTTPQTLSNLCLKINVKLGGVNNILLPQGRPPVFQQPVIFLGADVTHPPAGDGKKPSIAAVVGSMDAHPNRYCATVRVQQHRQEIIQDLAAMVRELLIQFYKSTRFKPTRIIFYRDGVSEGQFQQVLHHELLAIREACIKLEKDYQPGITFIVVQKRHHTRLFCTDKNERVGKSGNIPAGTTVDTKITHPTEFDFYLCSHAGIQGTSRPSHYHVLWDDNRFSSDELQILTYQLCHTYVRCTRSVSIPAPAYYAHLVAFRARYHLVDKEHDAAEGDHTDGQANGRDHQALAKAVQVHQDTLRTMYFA
Sequence of AGO2 L192P (Q9UKV8 whole entry L192P/S387D/S824A/S828D/S831D/S834A): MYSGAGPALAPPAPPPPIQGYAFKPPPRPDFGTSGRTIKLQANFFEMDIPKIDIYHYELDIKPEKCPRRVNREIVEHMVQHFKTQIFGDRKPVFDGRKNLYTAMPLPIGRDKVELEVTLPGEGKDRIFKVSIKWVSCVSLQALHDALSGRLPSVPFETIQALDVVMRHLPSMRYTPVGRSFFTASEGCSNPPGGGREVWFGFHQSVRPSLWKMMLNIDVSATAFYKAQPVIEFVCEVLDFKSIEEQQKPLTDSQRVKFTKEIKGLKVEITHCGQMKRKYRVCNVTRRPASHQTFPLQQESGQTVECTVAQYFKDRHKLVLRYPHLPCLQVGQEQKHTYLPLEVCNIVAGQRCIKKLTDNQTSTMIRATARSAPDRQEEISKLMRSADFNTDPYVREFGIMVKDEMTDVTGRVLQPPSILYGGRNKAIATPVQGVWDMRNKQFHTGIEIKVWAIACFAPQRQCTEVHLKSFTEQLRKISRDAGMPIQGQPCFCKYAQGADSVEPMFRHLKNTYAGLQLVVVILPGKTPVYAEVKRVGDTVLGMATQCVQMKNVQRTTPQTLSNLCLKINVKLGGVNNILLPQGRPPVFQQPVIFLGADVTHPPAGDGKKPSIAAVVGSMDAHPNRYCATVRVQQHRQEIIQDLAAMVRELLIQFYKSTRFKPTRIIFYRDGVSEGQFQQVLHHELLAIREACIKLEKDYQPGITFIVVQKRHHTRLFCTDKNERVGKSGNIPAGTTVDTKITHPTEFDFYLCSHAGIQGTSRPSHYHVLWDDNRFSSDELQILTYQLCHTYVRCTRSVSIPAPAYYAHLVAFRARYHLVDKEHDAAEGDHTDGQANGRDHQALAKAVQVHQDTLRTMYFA

B1: ACACCTTA (ssRNA)
RNA 1: GAGUUCUACAGUCCGACGAUCCCAACACACCUUACACCUGGAAUUCUCGGGUGCCAA
RNA 2: UGGAGUGUGACAAUGGUGUUUG
DNA 1: GATCGTCGGACTGTAGAACTC
DNA 2: TTGGCACCCGAGAATTCCA
modifications: constant regions annealed to DNA blockers; guide miR-122 5' phosphate
For the molecule B1, the binding signal is 0.164 fold enrichment over input in experiment [1]; 0.755 fold enrichment over input with AGO2 L192P; 0.475 fold enrichment over input with AGO2 A367P; 0.721 fold enrichment over input in the experiment with AGO2 T357M; 1.89 fold enrichment over input with AGO2 F182del.

B2: GCGTTTCA (ssRNA)
RNA 1: GAGUUCUACAGUCCGACGAUCCCAACGCGUUUCACACCUGGAAUUCUCGGGUGCCAA
RNA 2: UGGAGUGUGACAAUGGUGUUUG
DNA 1: GATCGTCGGACTGTAGAACTC
DNA 2: TTGGCACCCGAGAATTCCA
modifications: constant regions annealed to DNA blockers; guide miR-122 5' phosphate
On to B2, for which the binding signal in experiment [1] was 0.125 fold enrichment over input; with AGO2 L192P, 0.513 fold enrichment over input; with AGO2 A367P, 0.227 fold enrichment over input; in the experiment with AGO2 T357M it was 0.632 fold enrichment over input; in the experiment with AGO2 F182del, 0.326 fold enrichment over input.

B3: ACACCCCG (ssRNA)
RNA 1: GAGUUCUACAGUCCGACGAUCCCAACACACCCCGCACCUGGAAUUCUCGGGUGCCAA
RNA 2: UGGAGUGUGACAAUGGUGUUUG
DNA 1: GATCGTCGGACTGTAGAACTC
DNA 2: TTGGCACCCGAGAATTCCA
modifications: constant regions annealed to DNA blockers; guide miR-122 5' phosphate
Turning to B3, the binding signal is 0.152 fold enrichment over input in experiment [1]; 0.517 fold enrichment over input with AGO2 L192P; 0.259 fold enrichment over input with AGO2 A367P; 0.517 fold enrichment over input with AGO2 T357M; 0.82 fold enrichment over input in the experiment with AGO2 F182del.

B4: GCGCTCCA (ssRNA)
RNA 1: GAGUUCUACAGUCCGACGAUCCCAACGCGCUCCACACCUGGAAUUCUCGGGUGCCAA
RNA 2: UGGAGUGUGACAAUGGUGUUUG
DNA 1: GATCGTCGGACTGTAGAACTC
DNA 2: TTGGCACCCGAGAATTCCA
modifications: constant regions annealed to DNA blockers; guide miR-122 5' phosphate
Turning to B4, the binding signal in experiment [1] is 1.63 fold enrichment over input; in the experiment with AGO2 L192P, 3.25 fold enrichment over input; with AGO2 A367P, 2.69 fold enrichment over input; with AGO2 T357M, 1.03 fold enrichment over input; in the experiment with AGO2 F182del, 6.7 fold enrichment over input.

B5: ATATTCCA (ssRNA)
RNA 1: GAGUUCUACAGUCCGACGAUCCCAACAUAUUCCACACCUGGAAUUCUCGGGUGCCAA
RNA 2: UGGAGUGUGACAAUGGUGUUUG
DNA 1: GATCGTCGGACTGTAGAACTC
DNA 2: TTGGCACCCGAGAATTCCA
modifications: constant regions annealed to DNA blockers; guide miR-122 5' phosphate
With B5, the binding signal is 0.121 fold enrichment over input in experiment [1]; 0.564 fold enrichment over input in the experiment with AGO2 L192P; 0.22 fold enrichment over input with AGO2 A367P; 0.646 fold enrichment over input with AGO2 T357M; 0.372 fold enrichment over input in the experiment with AGO2 F182del.

B6: ATGTCTTA (ssRNA)
RNA 1: GAGUUCUACAGUCCGACGAUCCCAACAUGUCUUACACCUGGAAUUCUCGGGUGCCAA
RNA 2: UGGAGUGUGACAAUGGUGUUUG
DNA 1: GATCGTCGGACTGTAGAACTC
DNA 2: TTGGCACCCGAGAATTCCA
modifications: constant regions annealed to DNA blockers; guide miR-122 5' phosphate
With B6, the binding signal is 0.142 fold enrichment over input in experiment [1]; 0.569 fold enrichment over input in the experiment with AGO2 L192P; 0.399 fold enrichment over input in the experiment with AGO2 A367P; 0.646 fold enrichment over input with AGO2 T357M; 0.57 fold enrichment over input with AGO2 F182del.

B7: GCACCCCG (ssRNA)
RNA 1: GAGUUCUACAGUCCGACGAUCCCAACGCACCCCGCACCUGGAAUUCUCGGGUGCCAA
RNA 2: UGGAGUGUGACAAUGGUGUUUG
DNA 1: GATCGTCGGACTGTAGAACTC
DNA 2: TTGGCACCCGAGAATTCCA
modifications: constant regions annealed to DNA blockers; guide miR-122 5' phosphate
Turning to B7, the binding signal was 0.129 fold enrichment over input in experiment [1]; 0.455 fold enrichment over input with AGO2 L192P; 0.21 fold enrichment over input with AGO2 A367P; 0.634 fold enrichment over input with AGO2 T357M; 0.203 fold enrichment over input in the experiment with AGO2 F182del.

B8: GCGCTCCG (ssRNA)
RNA 1: GAGUUCUACAGUCCGACGAUCCCAACGCGCUCCGCACCUGGAAUUCUCGGGUGCCAA
RNA 2: UGGAGUGUGACAAUGGUGUUUG
DNA 1: GATCGTCGGACTGTAGAACTC
DNA 2: TTGGCACCCGAGAATTCCA
modifications: constant regions annealed to DNA blockers; guide miR-122 5' phosphate
Consider B8, for which the binding signal in experiment [1] is 1.39 fold enrichment over input; with AGO2 L192P, 3.09 fold enrichment over input; with AGO2 A367P it was 4.35 fold enrichment over input; with AGO2 T357M it was 0.905 fold enrichment over input; in the experiment with AGO2 F182del, 7.66 fold enrichment over input.

B9: ACATTTTA (ssRNA)
RNA 1: GAGUUCUACAGUCCGACGAUCCCAACACAUUUUACACCUGGAAUUCUCGGGUGCCAA
RNA 2: UGGAGUGUGACAAUGGUGUUUG
DNA 1: GATCGTCGGACTGTAGAACTC
DNA 2: TTGGCACCCGAGAATTCCA
modifications: constant regions annealed to DNA blockers; guide miR-122 5' phosphate
Take B9: the binding signal in experiment [1] is 0.122 fold enrichment over input; with AGO2 L192P it was 0.534 fold enrichment over input; with AGO2 A367P, 0.209 fold enrichment over input; with AGO2 T357M it was 0.598 fold enrichment over input; with AGO2 F182del, 0.359 fold enrichment over input.
